Screens (PubChem)
ssDAF12 agonist = S. stercoralis DAF-12 activation, primary screen. activation, % at 6.8 µM. 370,000 compounds, 1% hits. HEK293 ssDAF-12/GRIP1 lit1-tk-luc reporter, luminescence; % of 3 µM dafachronic acid response. AID 652126;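 active = activation above the mean over all tested compounds plus 3 SD, cut at about 0.9% in these data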;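 also: 0% = DMSO-only wells and 100% = 3 µM delta7-dafachronic acid wells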
Wee1 stabilizer = inhibitors of human Wee1 degradation. P30291. reporter increase, % at 5 µM. AID 1321. 220,000 compounds, 1.2% hits. HeLa Luc-Wee1K328M stability, luciferase luminescence; 100% = proteasome inhibitor MG132 effect;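 active = activation above the mean of all tested compounds plus 3 SD, set per screening run, cut at about 8.8% in these data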;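 also: cells exposed to compound for 20 h before luminescence read; 0% = DMSO alone and 100% = MG132 at 30 µM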
Target sequence (P30291 whole entry K328M): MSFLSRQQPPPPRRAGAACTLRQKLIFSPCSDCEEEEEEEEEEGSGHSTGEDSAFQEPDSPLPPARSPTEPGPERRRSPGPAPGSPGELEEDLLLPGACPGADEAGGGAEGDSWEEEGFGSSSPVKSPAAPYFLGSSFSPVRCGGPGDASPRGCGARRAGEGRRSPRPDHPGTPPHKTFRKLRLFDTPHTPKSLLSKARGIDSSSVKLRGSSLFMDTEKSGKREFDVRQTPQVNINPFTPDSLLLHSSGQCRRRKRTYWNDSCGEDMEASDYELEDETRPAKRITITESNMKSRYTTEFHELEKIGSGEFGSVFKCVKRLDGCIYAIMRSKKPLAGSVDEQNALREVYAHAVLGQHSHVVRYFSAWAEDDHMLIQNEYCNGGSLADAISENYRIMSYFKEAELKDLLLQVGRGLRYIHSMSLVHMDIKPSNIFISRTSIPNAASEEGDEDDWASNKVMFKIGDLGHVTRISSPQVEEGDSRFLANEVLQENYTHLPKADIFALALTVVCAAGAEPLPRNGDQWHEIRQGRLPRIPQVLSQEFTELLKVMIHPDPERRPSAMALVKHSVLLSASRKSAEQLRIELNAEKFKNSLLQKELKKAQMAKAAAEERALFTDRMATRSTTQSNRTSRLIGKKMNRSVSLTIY
DAX1 inh-1 = blocks DAX1 repression of SF-1 activated StAR promoter; inhibition, % at 6.8 µM; AID 652010; HEK293T StAR-luciferase reporter, SF-1/DAX-1 repression relief; 370,000 compounds, 1.1% hits;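 active = inhibition above the mean over all tested compounds plus 3 SD, cut at about 3.6% in these data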;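 also: 0% = DAX-1 cells with DMSO and 100% = cells lacking DAX-1 with DMSO; higher inhibition means more luminescence from relief of DAX-1 repression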
DAX1 inh-2 = NR0B1 (DAX1) inhibition; P51843; HEK293 Gal4-DAX1 luciferase reporter, luminescence; inhibition, % at 6.75 µM; 340,000 compounds, 0.99% hits; AID 504766;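 active = inhibition above the mean over all tested compounds plus 3 SD, cut at about 4.2% in these data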;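 also: 0% = DAX1-transfected cells with DMSO and 100% = empty-vector control cells with DMSO; inhibition shows as a rise in luminescence from relieved DAX1 repression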
hgDAF12 agonist = hgDAF-12 agonism, primary luciferase screen; activation, % at 6.8 µM; HEK293 GAL4-hgDAF12 UAS-luciferase reporter, agonist luminescence; normalized to butyrate control; 370,000 compounds, 1.8% hits; AID 687014;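 active = activation above a cutoff set at the mean of all screened compounds plus 3 SD, cut at about 10% in these data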;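 also: 0% = DMSO wells and 100% = sodium butyrate wells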
hcDAF-12 act = activators of H. contortus DAF-12 nuclear receptor; HEK293 hcDAF-12 lit1-tk-luc reporter, luminescence; 0% DMSO, 100% Δ7-dafachronic acid; activation, % at 6.8 µM; 370,000 compounds, 1.4% hits;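 active = activation above the mean of all tested compounds plus 3 SD, cut at about 5.5% in these data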;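 also: 100% = response to 3 µM Δ7-dafachronic acid high control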
The depositor's hits bear a star; nt = not tested or not shown. In the library only some 4.6% were active in any assay of this set; here they are far more common.

SMILES | ssDAF12 agonist | Wee1 stabilizer | DAX1 inh-1 | DAX1 inh-2 | hgDAF12 agonist | hcDAF-12 act
Cc1ccc(S(=O)(=O)n2[nH]c(=O)c(CCO)c2C)cc1 | -1 | 9.0* | 0 | nt | -1 | -2
Cc1ccc2nc(N3CCOCC3)c(C=O)cc2c1 | -1 | nt | 0 | 8.2* | 1 | -2
COc1ccc(-c2ccnc(-c3ccc(O)cc3)n2)cc1 | -1 | 3 | -1 | -2 | 8 | 2
CSCC(C)N1CCC(CO)(CCc2ccccc2)CC1 (centres undefined) | -1 | 10.0* | 0 | 0 | -1 | 0
COC(=O)[C@]12C[C@H](CC(=O)NCc3ccc(C)o3)C(=O)N(Cc3ccco3)C1=C[C@H](COCc1ccccc1)O[C@@H]2C | -1 | nt | -1 | nt | 2 | -2
O=C(N/N=C/c1c[nH]c2ccc(Br)cc12)c1ccccn1 | 0 | -2 | 2 | 4 | 16* | 3
CCCS(=O)(=O)NC(=O)C1(C)CCCN(C(=O)c2cc(F)ccc2C)C1 (centres undefined) | -1 | nt | -1 | nt | 2 | -1
Cc1ccc(-c2cc(C(=O)NN=Cc3ccc(F)cc3)[nH]n2)cc1C | -1 | nt | -1 | nt | 11* | 0
O=C(N/N=C\CCc1ccccc1)c1ccco1 | 0 | 5 | 2 | 2 | 13* | 3
COc1cc2c(cc1CNC[C@H]1O[C@@H](n3cc(C)c(=O)[nH]c3=O)C[C@@H]1O)OCO2 | -1 | nt | 0 | 5.0* | 1 | 1
CCc1ccccc1N1CC(C(=O)Nc2cc(S(=O)(=O)N3CCCC3)ccc2Cl)CC1=O (centres undefined) | 0 | nt | -1 | 0 | -2 | 1
O=C(N/N=C/c1cccc2nccnc12)c1ccncc1 | -1 | 9.8* | 0 | nt | 3 | -2
CCc1nnc(NC(=O)CSc2nnc3c(n2)[nH]c2ccccc23)s1 | 1.8* | -3 | 0 | 0 | 1 | -1
CC(=O)NNC(=O)c1[nH]c2ccc(Cl)cc2c1-c1ccccc1 | -1 | -1 | 0 | 5.0* | 1 | -1
CC(C)(CN1CCCN(CC(C)(C)C(=O)O)C1=O)C(=O)O | -1 | nt | 0 | 0 | 2 | -2
O=S1(=O)N=C(Nc2nc3c(s2)CCCC3)c2ccccc21 | 0 | 4 | 3 | 1 | 11* | 5
O=C(NCc1ccccc1CN1CCCC1)C1CCN(C(=O)c2ccc(F)cc2)CC1 | -1 | nt | 3.8* | 0 | 0 | 0
O=[N+]([O-])c1cccc(/C=N/n2cnnc2)c1 | 0 | -3 | 1 | 6.3* | -2 | 1
O=C(N/N=C/c1cccc2nccnc12)c1ccccc1O | -2 | 2 | 1 | 0 | 2 | 0
O=C(Nc1ccc2c(c1)[nH]c(=O)c1ccccc12)C(F)(F)F | -1 | nt | 0 | 2 | 0 | 0
CC1(C)CC(=O)C2=C(C1)OC(N)=C(C#N)[C@@H]2c1ccccc1[N+](=O)[O-] | 1.5* | 3 | 0 | 0 | 4 | 2
CCOC(=O)c1csc(NC(=O)C2CCCN(S(=O)(=O)c3ccc([N+](=O)[O-])cc3)C2)n1 (centres undefined) | -2 | nt | -4 | nt | -6 | -5
CC(=O)OCCn1c([N+](=O)[O-])cnc1C=[N+]([O-])C1CCCCC1 | 0 | nt | 2 | 0 | 3 | 2
O=C(CSc1nnc(NC(=O)c2cccc(F)c2)s1)NCc1ccco1 | 0 | nt | 2 | 0 | 8 | 3
O=C(N/N=C/C=C/c1ccccc1)c1ccccn1 | 0 | 8.9* | 1 | 4 | 9 | 2
SMILES | ssDAF12 agonist | Wee1 stabilizer | DAX1 inh-1 | DAX1 inh-2 | hgDAF12 agonist | hcDAF-12 act
CCC1(c2ccccc2)SC(=O)NC1=O (centres undefined) | -1 | nt | -1 | 4 | -3 | -1
O=C(COC(=O)C12CC3CC(CC(Br)(C3)C1)C2)Nc1cccc(S(=O)(=O)N2CCOCC2)c1 | -1 | nt | -1 | -2 | -4 | 1
Cc1noc(C)c1NC(=O)Nc1ccc2c(c1)C(=O)N([C@H](C)CO)C[C@H](C)[C@@H](CN(C)S(=O)(=O)c1cccs1)O2 | -1 | nt | 0 | 1 | -3 | -1
COc1ccccc1N1CCN(C2CCN(C(=O)c3ccc(F)cc3)CC2)CC1 | -1 | 1 | 0 | 1 | 1 | -3
COc1ccc(O)cc1 | -1 | nt | 0 | 4.5* | 0 | 0
O=C(CCc1ccccc1)Nc1ccc(NC(=O)c2ccco2)cc1 | -1 | 0 | 1 | 1 | 4 | 0
COc1ccc(-c2nc3ncccn3c2Br)cc1 | 0 | -2 | 2 | 10.0* | 11* | 3
Cc1cc(=O)oc2cc(NC(=O)c3ccccc3C(=O)O)ccc12 | -1 | nt | 0 | 0 | 3 | -2
Fc1ccc(-n2nnc(-c3cccnc3)n2)cc1 | -1 | -3 | 1 | 2 | 11* | 1
Cc1cccc(C)c1NC(=O)C1(C)CN(S(C)(=O)=O)CC(=O)N1CCCN1CCOCC1 (centres undefined) | -1 | nt | -1 | nt | 1 | -2
CCn1c(SC(C)C(=O)NCC2CCCO2)nc2ccccc21 (centres undefined) | -1 | nt | 2 | 1 | 1 | -2
CCc1ccc(-c2ccc(C(=O)C(F)(F)F)[nH]2)cc1 | 0 | 6 | 2 | 2 | 13* | 3
COc1ccc(-c2csc(Nc3ncccc3C)n2)cc1OC | -1 | 2 | 0 | 0 | 5 | 0
CC(=O)C1=C(O)C(=O)OC1c1ccc(Cl)cc1 (centres undefined) | 0 | -4 | 0 | 4.4* | 1 | -1
O=c1oc2ccccc2c(N2CCCC2)c1[N+](=O)[O-] | -1 | -3 | 0 | 4.7* | -3 | -1
COC(=O)CC1C(=O)NCCN1C(=O)CSc1nc2ccccc2s1 (centres undefined) | 1.2* | -1 | 1 | 1 | -1 | 4
COC(=O)[C@H](CC(C)C)N(CCCc1cn(CC2CCCCC2)nn1)S(=O)(=O)c1ccccc1Br | -2 | nt | -2 | nt | 1 | -5
C=C(c1ccc(OC)cc1)c1ccc(OC)cc1 | -1 | -2 | 0 | 1 | 1 | 1
COc1cc(C(c2c(C(=O)O)[nH]c3ccccc23)c2c(C(=O)O)[nH]c3ccccc23)ccc1OCc1ccccc1 | 0 | nt | 0 | 1 | 1 | 5.9*
O=C(CCNC(=O)c1ccccc1Cl)Nc1nc2ccccc2s1 | 1 | 7 | 3 | 2 | 9 | 6.4*
COc1ccc(-c2nn(-c3ccccc3)cc2/C=N/NC(N)=S)cc1OC | -1 | 7 | -2 | -2 | 2 | 0
CC(C)(C)S(=O)N1Cc2cc(C(=O)N3CCc4ccccc4C3)nc(-c3cccc(-c4ccncc4)c3)c2[C@H]1CCO (some centres undefined) | -1 | nt | -1 | nt | -1 | -1
Cc1oncc1-c1csc(-c2ccccc2)n1 | -1 | 2 | 0 | 5.3* | 6 | 1
COc1ccccc1CN1CC(C(=O)N(C)CCc2ccccn2)CCC1=O (centres undefined) | 0 | nt | 1 | 1 | 1 | 0
